Hit rate of the full screen: of about 16,000 compounds, about 2,600 (16%) were called active. Inconclusive results (about 20%) are left out. Calls come from the whole dose curve; as a rule, active = well fitted curve in the direction sought with a large enough effect; inconclusive = small, poorly fitted or top-dose-only effect, or effect the other way; inactive = no such curve, though single readings can be large or run the other way. Only a sample is shown.

Broadly, the AC50 is the concentration giving half of the maximal activity seen.
% is set by controls: 0 for no effect and ±100 for the full control effect.

The target of the assay is Cytochrome P450 2D6 (Homo sapiens) (UniProt P10635). In words: Cytochrome panel assay with activity outcomes. The settings on record: recombinant CYP, pro-luciferin dealkylation, luminescence, p450-cyp2d6; series mostly up to 57.1 µM.
Sequence of Cytochrome P450 2D6 (Homo sapiens) (P10635 whole entry, looked up): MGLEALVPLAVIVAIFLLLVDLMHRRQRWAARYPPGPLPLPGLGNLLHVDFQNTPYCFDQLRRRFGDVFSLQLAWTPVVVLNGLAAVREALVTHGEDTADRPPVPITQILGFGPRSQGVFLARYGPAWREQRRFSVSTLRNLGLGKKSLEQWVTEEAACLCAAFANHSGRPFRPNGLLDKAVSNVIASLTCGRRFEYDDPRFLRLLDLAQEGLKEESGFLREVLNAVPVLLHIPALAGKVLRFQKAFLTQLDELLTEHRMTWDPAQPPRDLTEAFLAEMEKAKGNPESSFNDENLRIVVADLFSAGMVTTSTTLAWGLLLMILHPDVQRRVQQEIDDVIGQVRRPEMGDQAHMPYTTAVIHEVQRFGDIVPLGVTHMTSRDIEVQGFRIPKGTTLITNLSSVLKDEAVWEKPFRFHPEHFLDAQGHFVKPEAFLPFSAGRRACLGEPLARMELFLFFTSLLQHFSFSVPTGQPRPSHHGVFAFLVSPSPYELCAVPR
On to `Cc1ccc(C(=O)NC(=S)NCC(=O)c2ccccc2)cc1`, for which the AC50 result is “inactive”. On the same count and under the same terms, the entry for `Cc1cc(C)cc(N(C(=O)Cc2cccs2)C(C(=O)NC2CCCCC2)c2ccccn2)c1` (configuration not stated) is “inactive”.

As to `C[C@@]12CCC(=O)C=C1CC[C@H]1[C@H]3CC[C@](O)(C(=O)CO)[C@]3(C)CC(=O)[C@@H]12`, the activity, negative = inhibition was -2.72% [at 25.6 µM] (inactive).

As to `CC(C)(C)c1onc(OCP(=O)(O)O)c1C[C@@H](N)C(=O)O`, the AC50 result was “inactive”.

Regarding `Cc1ccc(S(=O)(=O)N/N=C/c2ccc(OC3CSC3)cc2)cc1`, the AC50 result is “inactive”. For `COCCn1c(=O)c(-c2cccs2)nc2cnc(N(C)C)nc21`, the AC50 result is “inactive”.

As for `O=C(SCc1cccc2ccccc12)c1ccc(Cl)cc1`, the activity, negative = inhibition was -11.2% [at 11.4 µM] (inactive). On to `O=C1/C(=N\O)Cc2ccccc21`, for which the AC50 entry is “inactive”. On the same count and under the same terms, the entry for `C[C@@H](CN1CCC(Cc2ccccc2)CC1)[C@@H](O)c1ccc(O)cc1` is “inactive”; for `CC(C)CN1CCCC2(CCN(C(=O)c3cnccn3)CC2)C1` it is “inactive”. Same read-out and setting: under `O=C(c1cc(C(F)(F)F)cc(C(F)(F)F)c1)N1CCC2(CC1)CN(Cc1ccccc1)C2` stands “inactive”; under `O=C(O)[C@@H](O)[C@@H](O)[C@@H](O)[C@@H](O)C(=O)O` (tested in a mixture with another compound), “inactive”; under `Nc1ccc(Nc2ccccc2)cc1`, “inactive”. Same read-out and setting: the entry for `C=CCNC(=O)c1cccn1-c1ccsc1C(=O)OC` is “inactive”; for `Cc1ccc(N2C(=O)CSC2c2cccnc2)cc1F` (configuration not stated) it is “inactive”. For `CCCC/C=C/C(NC(=O)c1ccc(-c2ccccc2)cc1)c1ccccc1` (configuration not stated), the AC50 result is “inactive”. Turning to `Cn1c(=O)c2c(ncn2CN2CCN(Cn3cnc4c3c(=O)n(C)c(=O)n4C)CC2)n(C)c1=O`, the activity, negative = inhibition is -3.86% [at 11.4 µM] (inactive). For `CN(C)c1ccc(-c2ccc3ncnc(-n4ccnc4)c3c2)cc1`, the AC50 was 20 µM (active).

Take `CC(C)[C@H](NC(=O)OC(C)(C)C)[C@@H](O)CC(=O)C(C)(C)C`: the activity, negative = inhibition is 3.85% [at 11.4 µM] (inactive).

As to `CCOC(=O)C1CCCN(C(=O)CCn2nc(-c3ccccc3)ccc2=O)C1` (configuration not stated), the AC50 entry was “inactive”. Still for that read-out and setting: the entry for `Cc1cc(NC(=O)CSc2ccc3nnc(-c4ccc(F)cc4)n3n2)no1` is “inactive”; for `CCN(CC)CCCNC(=O)CC1Sc2ccccc2NC1=O` (configuration not stated) it is 5.01 µM (active); for `COCCN(C(=O)C(C)C)c1nnc(-c2ccc(C)cc2)s1` it is “inactive”. For `C[n+]1cccc(CNC(=O)/C=N/O)c1`, the AC50 result is “inactive”. Consider `CCSC[C@@H](N)C(=O)O`, for which the activity, negative = inhibition is -5.75% [at 11.4 µM] (inactive). Regarding `Cc1ccc(/C=C/C(=O)NC(=S)Nc2ccccc2C(=O)NC2CCCCC2)cc1`, the AC50 entry is “inactive”. Same read-out and setting: under `CC(C)OCCCN1CN(S(=O)(=O)c2cccc(Cl)c2)c2nc3ccccc3nc21` stands “inactive”. On the same count and under the same terms, the entry for `O=C(CCS(=O)(=O)c1cccc2nsnc12)NC1CCCCC1` is “inactive”. Same read-out and setting: under `C=CCSC[C@@H]1Nc2cc(Cl)c(S(N)(=O)=O)cc2S(=O)(=O)N1` stands “inactive”; under `Cc1cc(C)c(S(=O)(=O)NNC(=O)C2CCN(Cc3ccccc3)CC2)c(C)c1`, 15.8 µM (active); under `CCCCCCCCCCCCCCCC(=O)NC(C)C`, “inactive”. Take `O=C(Nc1ccc(Cl)cc1)OCCn1nnnc1C(c1ccccc1Cl)N1CCOCC1` (configuration not stated): the AC50 is 15.8 µM (active). As to `CCN1CCc2c(sc(N)c2C(N)=O)C1`, the AC50 result is “inactive”. In the case of `O=C(c1ccccc1NS(=O)(=O)c1cccc([N+](=O)[O-])c1)N1CCOCC1`, the AC50 result was “inactive”. The same measure, in the same setting: under `CCCc1nnc(SCC(=O)N2CCCCC2)n1CC1CCCO1` (configuration not stated) stands “inactive”. The same measure, in the same setting: under `O=C(CCc1nc2ccccc2c(=O)[nH]1)OCC(=O)N1CCN(S(=O)(=O)c2ccccc2)CC1` stands “inactive”. The same measure, in the same setting: under `Cc1nn(S(=O)(=O)c2cccs2)c(C)c1Sc1ccc([N+](=O)[O-])cc1` stands 2.24 µM (active); under `O=C(NCC1COc2ccccc2O1)C1C2C=CC3(CN(Cc4cccs4)C(=O)C13)O2` (configuration not stated), 14.1 µM (active); under `Cc1cc(=O)c2c(O)c(O)ccc2o1`, “inactive”.

For `Cc1ccccc1C(=O)NNC(=O)c1ccoc1C`, the AC50 entry was “inactive”. Still for that read-out and setting: the figure for `Clc1ccc2c(NCCNC3CCCCC3)ccnc2c1` is 3.16 µM (active); for `CN(C)c1ncc2nc(-c3cc(F)cc(F)c3)c(=O)n(CCC#N)c2n1` it is “inactive”; for `S=C(S)O[C@@H]1C[C@@H]2C[C@H]1[C@@H]1CCC[C@H]21` it is “inactive”. The same measure, in the same setting: under `O=C(Nc1cccc(F)c1)N1CCCC2(CCN(C(=O)c3cnccn3)CC2)C1` stands “inactive”.

In the case of `CCN(CC)CC#CCC(C)(c1ccccc1)c1ccccc1`, the AC50 is 0.891 µM (active).

With `CSc1ccc(CNc2ccc(Cl)cc2)cc1`, the AC50 result is “inactive”.

Regarding `Cc1nn(C(C)C(=O)Nc2sc3c(c2C#N)CCCC3)c(C)c1[N+](=O)[O-]` (configuration not stated), the AC50 result was “inactive”. Still for that read-out and setting: under `Sc1ccc2ccccc2c1CNCc1ccccc1` stands 1.26 µM (active); under `COc1ccc(Oc2ncc3nc(-c4cc(F)cc(F)c4)c(=O)n(C)c3n2)cc1`, “inactive”. On the same count and under the same terms, under `COCC(=O)N1CCC2(CCCN(C(=O)Nc3cccc(C#N)c3)C2)CC1` stands “inactive”; under `Cc1ccccc1N(C(=O)Cc1cccs1)C(C(=O)NCC1CCCO1)c1cccnc1` (configuration not stated), “inactive”. For the molecule `Cc1cc(Cl)ccc1Oc1ncnc2oc(-c3ccccc3)cc12`, the AC50 entry is “inactive”.

In the case of `S=C1N(c2ccccc2)C(c2ccc(Cl)cc2)N2CCCN12` (configuration not stated), the AC50 result was “inactive”. `CN(C)CCCN1CCC2(CCC(C(C)(C)C)CC2)CC1`: the activity, negative = inhibition was 9.19% [at 11.4 µM] (inactive).

On to `C[C@H]1C[C@@H]2[C@H]3CCC4=CC(=O)C=C[C@@]4(C)[C@@]3(Cl)[C@@H](O)C[C@]2(C)[C@]1(OC(=O)c1ccco1)C(=O)CCl`, for which the concentration at half-maximal activity (AC50) is 3.98 µM (active).

Turning to `COc1cc(C=O)ccc1OCCCOc1ccccc1C(=O)O`, the AC50 result was “inactive”. For the molecule `CCCc1cc(C(=O)Cc2nc3ccccc3s2)c(O)cc1O`, the AC50 is 1.41 µM (active). Regarding `COc1ccc(/C=N/n2cnc3c([nH]c4ccc(Br)cc43)c2=O)cc1CN1CCOCC1`, the AC50 entry was “inactive”. As to `O=C(c1cnccn1)N1CCC2(CC1)CCN(c1ccccc1)CC2`, the AC50 result was “inactive”. Same read-out and setting: the entry for `C#CCn1c(=O)c2c(ncn2C)n(C)c1=O` is “inactive”.

Turning to `Oc1oc(-c2ccccc2)nc1C=Nc1ccccc1`, the AC50 entry was “inactive”. On the same count and under the same terms, under `Cn1cccc1C(=O)C(=O)Nc1cccc(Cl)c1Cl` stands “inactive”.

In the case of `O[C@@H]1[C@@H](OCc2ccccc2)OC[C@H](O)[C@@H]1O`, the activity, negative = inhibition was 0.194% [at 11.4 µM] (inactive). `c1ccc(CNc2nc(-c3ccc4c(c3)OCO4)nc3ccccc23)cc1`: the AC50 was 12.6 µM (active). As to `NC(=O)c1ccc(N2CCCCC2)c(N2C(=O)C3CC=CCC3C2=O)c1` (configuration not stated), the AC50 result was “inactive”.

As for `COc1ccccc1-c1nccc(NCc2ccccc2)n1`, the AC50 is 3.98 µM (active). Turning to `CC12CCC(C(=O)Nc3ncc([N+](=O)[O-])s3)(OC1=O)C2(C)C` (configuration not stated), the AC50 result was “inactive”. As for `CC1(C)CC(=O)c2cn3ncnc3nc2C1`, the AC50 entry is “inactive”. The same measure, in the same setting: the entry for `CC(C)C(=O)Nc1ccc(NC(=O)c2cccnc2)cn1` is “inactive”; for `CCOC(=O)c1cnn(CCOC(=O)C(C)(C)C)c1NC(=O)C(C)(C)C` it is “inactive”; for `COC(=O)c1ccc(NC(=S)NC2CCCCC2)cc1` it is 15.8 µM (active).

Consider `Cc1ccc(NCCC(=O)c2ccc(Cl)c(Cl)c2)cc1`, for which the AC50 entry was “inactive”. The same measure, in the same setting: under `CN1CCC2(CC1)CCN(C(=O)c1ccncc1)CC2` stands “inactive”; under `Cc1noc(C)c1C(=O)N1CCC[C@@]2(CCN(Cc3cc(C(F)(F)F)cc(C(F)(F)F)c3)C2)C1`, “inactive”. The same measure, in the same setting: the entry for `CNC(=S)NNC(=O)c1sccc1OCc1ccc(C)cc1` is “inactive”. As for `NC(=O)NC(=O)CSc1nnc(-c2ccco2)n1Cc1ccccc1`, the AC50 result is “inactive”. The same measure, in the same setting: under `Cc1ccc(N=Cc2cc(C)n(C3CCCC3)c2C)cc1` stands 15.8 µM (active); under `Fc1cccc(Cl)c1CSc1ncn[nH]1`, “inactive”. Consider `Cn1c(O)c(C(C#N)=C2N=c3ccccc3=N2)c2ccccc21`, for which the concentration at half-maximal activity (AC50) was 7.08 µM (active). As to `CCOC(=O)c1cc2c(C(F)(F)F)cc(-c3ccccc3)nc2o1`, the AC50 entry was “inactive”. With `COc1ncnc(NS(=O)(=O)c2ccc(N)cc2)c1OC`, the AC50 entry is “inactive”. Still for that read-out and setting: the entry for `Cc1nc2cnc(N(C)C)nc2n(CCc2ccccc2)c1=O` is “inactive”; for `CCC(C)NC(=O)C1CC(c2ccc(OC)cc2)=NO1` (configuration not stated) it is “inactive”; for `COC(=O)c1ccc(C#CC(NP(=O)(c2ccccc2)c2ccccc2)c2ccccc2)cc1` (configuration not stated) it is “inactive”.

As to `CCCN(CCC)CCCNC(=O)CS(=O)Cc1nc(-c2ccc(OC)c(OC)c2)oc1C` (configuration not stated), the half-maximal activity concentration (AC50) was 5.01 µM (active). As to `O=C(N/N=C/c1ccc(Br)s1)c1ccccc1[N+](=O)[O-]`, the AC50 entry is “inactive”.

As to `O=C(COc1ccc2ccccc2c1)NNC(=O)Cc1cccc2ccccc12`, the AC50 entry was “inactive”. Still for that read-out and setting: the entry for `CCOC(=O)c1cncc(C(=O)O)c1` is “inactive”. In the case of `Nc1nc2c(c(=O)[nH]1)CN(c1ccc(S(N)(=O)=O)cc1)CN2`, the activity, negative = inhibition is -2.27% [at 11.4 µM] (inactive). Turning to `Cc1[nH]n(-c2ccccc2)c(=O)c1CCOC(=O)c1cccc(C(F)(F)F)c1`, the AC50 entry was “inactive”. For `CCN1CCC[C@H]1CNC(=O)c1cc(S(N)(=O)=O)ccc1OC`, the AC50 entry was “inactive”. Take `CCOC(=O)Cc1csc(NC(=S)NC(=O)c2ccc(F)cc2)n1`: the AC50 result is “inactive”. The same measure, in the same setting: the entry for `Cc1cccc(NC(=O)c2cc(N3C(=O)CCC3=O)ccc2Cl)n1` is “inactive”; for `COc1ccc(N2CCc3c(C)nc4c(OC)cc(OC)cc4c32)c(OC)c1` it is 0.1 µM (active); for `O=C1CCN(S(=O)(=O)c2ccccc2)N1` it is “inactive”.

In the case of `COC(=O)c1ccc(NC(=O)c2cc3sccc3n2C)cc1`, the AC50 entry was “inactive”. Same read-out and setting: the entry for `CN(C)c1ccc(-c2cc(NCc3cccnc3)ncn2)cc1` is “inactive”. For `Oc1cc(O)c2c(c1)O[C@H](c1ccc(O)c(O)c1)[C@H](O)C2`, the AC50 entry was “inactive”.

Take `CNc1cc(NS(=O)(=O)c2ccc(N)cc2)nc(NC)n1`: the AC50 entry was “inactive”. As for `COc1ccc(Oc2ncc3nc(-c4cccs4)c(=O)n(C)c3n2)cc1`, the AC50 result was “inactive”. Turning to `CC(C)(C)c1nc(SCC(=O)Nc2ccc(N3CCOCC3)cc2)c2ccccc2n1`, the AC50 result was “inactive”. Turning to `CCOc1ccccc1NC(=O)CN1CCC(NC(=O)c2ccccc2)CC1`, the half-maximal activity concentration (AC50) was 15.8 µM (active).
